Inconclusive results are not listed. The source made the active and inactive calls.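 How the source made its calls, unless noted: active means growth inhibition above 25% in both replicates, a cutoff set 3 SD above the mean; inconclusive means above 25% in only one replicate; inactive means the rest.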
What was measured:
[1] = S. cerevisiae growth inhibition in permissive medium (OD615), pilot counter-assay for S. cerevisiae lifespan shortening project, permissive growth control (AID 705); conditions: OD615, 24 h, at 10 µM, stronger effect = higher value
[2] = S. cerevisiae growth inhibition in restrictive medium, OD615, pilot screen, restrictive growth control, yeast lifespan reduction project (AID 706;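 active means growth inhibition above a set limit, 3 SD over mean compound inhibition, in both replicates, cut at about 43% in these data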;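 further: modified DeaD lifespan yeast strain shifted to restrictive glucose medium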); conditions: OD615, 48 h, at 10 µM, stronger effect = higher value
[3] = doxorubicin toxicity protection in MRP-1 cells – H69AR cells, CellTiter-Glo, duplicate, MRP-1 activator project, pilot screen (AID 807;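 active means viability increase at or above a cutoff of the median across tested compounds plus 3 SD, cut at about 8.5% in these data, passing the limit was not always enough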;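 further: compound pretreatment 18-22 h then 72 h combined with doxorubicin; 0% = doxorubicin alone and 100% = vehicle without doxorubicin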); conditions: H69AR viability with doxorubicin, CellTiter-Glo luminescence; at 10 µM; stronger effect = higher value
[4] = viability of HCT116 without oncogenic beta-catenin – human colon tumor cells, pilot screen (AID 823;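 active means cell viability at or below a set limit in both duplicate runs, the limit being the all-compound median minus 4 SD, cut at about 23% in these data, passing the limit was not always enough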;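 further: 0% = wells killed by 20 µM Hyamine and 100% = untreated DMSO cell wells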); conditions: HCT116 beta-catenin knockout viability, CellTiter-Glo, 60 h; at 10 µM; stronger effect = lower value
[5] = viability of PTEN-null HCT116 cells – cell-based, HCT116 clonal line, CellTiter-Glo, pilot screen (AID 824;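 active means viability at or below 27.92% in each of two runs, the all-compound median minus 4 SD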;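 further: 0% = 20 µM Hyamine control and 100% = vehicle cell control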); conditions: HCT116 PTEN-deleted viability, 60 h, at 10 µM, stronger effect = lower value
[6] = RAM pathway blockade in budding yeast – dse1pr::URA3 reporter, 5-FOA selection, pilot screen (AID 869;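 active means inhibition over a set limit, the all-compound mean plus 3 SD, in both replicate runs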;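 further: 0% = DMSO wells with no growth and 100% = 10 µM 1-NA-PP1 with full growth; RAM network block rescues cells from 5-FOA so hits raise OD615 growth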); conditions: S. cerevisiae dse1pr::URA3 5-FOA growth, OD615, 2 d, at 10 µM, stronger effect = higher value
[7] = RAM signaling pathway blockade in yeast – S. cerevisiae, Pdr1DBD-CYC8 efflux-inhibited sensitized strain, primary screen (AID 1298;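 active means RAM network inhibition above 8.4% in each of two replicates, 3 SD over the compound average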;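 further: 0% = DMSO untreated cells without growth and 100% = 10 µM 1-NA-PP1 full growth; higher means more yeast growth rescued from 5-FOA killing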); conditions: S. cerevisiae cbk1-as DSE1-URA3 strain, 5-FOA growth OD615, 2 d; at 50 µM; stronger effect = higher value
[8] = biological target: Pantothenate synthetase (Mycobacterium tuberculosis (strain ATCC 25618 / H37Rv)) (UniProt P9WIL5); assay: Coupled enzyme confirmation of inhibitors against recombinant Mtb PanC (AID 375; call rule not given here;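 further: 0% = full reaction with vehicle and 100% = no enzyme background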); conditions: coupled enzyme assay; at 10 µM, stronger effect = higher value
[9] = Her2 expression decrease, cell viability multiplex – SKBR3 breast tumor cells, AlphaScreen, ATP viability, primary screen (AID 461;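 active means Her2 level under about 52% in both replicate screens, with viability over 70% of control, limit read from the data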;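 on Her2 level: lower value means less Her2 protein in the cells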;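 on viability: percent of carrier control wells set as 100% viability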); conditions: SKBR3 Her2 protein level, 18-24 h, measured here: SKBR3 viability, ATP luminescence, at 10 µM
[10] = biological target: Receptor tyrosine-protein kinase erbB-2 (Homo sapiens) (UniProt P04626); assay: as above; conditions: 18-24 h, at 10 µM, stronger effect = lower value
[11] = reduced viability of SK-BR-3 breast cancer cells – cell-based, 24 h, human, pilot screen (AID 572;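 active means viability at or below 10% of carrier control in both of two separate runs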;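 further: compound exposure lasted between 18 and 24 h rather than exactly 24 h; 100% = carrier-treated control wells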); conditions: SK-BR-3 viability, CellTiter-Glo luminescence, at 10 µM, stronger effect = lower value
[12] = HUVEC growth inhibition – cell-based, human, primary screen (AID 575;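 active means viability at or below 30% in both replicate assays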;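 further: 100% = median of untreated cell wells with 0.1% DMSO on each plate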); conditions: HUVEC proliferation, CellTiter-Glo luminescence, 72 h; at 10 µM; stronger effect = lower value
[13] = MRP1 drug-resistance reversers in H69AR cells – cell-based, doxorubicin co-treatment, pilot screen (AID 601;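 active means viability loss from added drug above about 55%, and viability with drug at most 40%, in both replicates, limit read from the data, passing the limit was not always enough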); conditions: CellTiter-Glo, 72 h, at 10 µM; for differential viability (reversal): stronger effect = higher value
[14] = yeast transport mutant growth inhibition pilot in 384-well plates, post-Golgi transport modulator project (AID 636; in the data active means inhibition above about 31%); conditions: absorbance 615 nm, about 18 h, stronger effect = higher value
[15] = growth suppression of yeast trafficking mutant, preliminary HTS, modulators of trafficking downstream of Golgi apparatus project, 1536-format plate, OD 615 nm (AID 637; in the data active means inhibition above about 30%); conditions: yeast transport mutant growth, absorbance 615 nm, 18 h; stronger effect = higher value
[16] = H69AR cell proliferation blockers – human, duplicate replicates, primary screen (AID 580;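 active means viability at or under a set limit in both replicates, limit being median viability minus 3 SD, cut at about 48% in these data, passing the limit was not always enough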;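 further: 100% = mean luminescence of untreated wells and 0% = no signal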); conditions: H69AR lung tumor cells viability, ATP luminescence, 72 h; at 10 µM; stronger effect = lower value
[17] = H69AR cells + 2 uM doxorubicin, measured here: viability with 2 uM doxorubicin, stronger effect = lower value
[18] = H69AR cells, compound alone cytotoxicity

Pantothenate synthetase (Mycobacterium tuberculosis (strain ATCC 25618 / H37Rv)), sequence (P9WIL5 whole entry, looked up): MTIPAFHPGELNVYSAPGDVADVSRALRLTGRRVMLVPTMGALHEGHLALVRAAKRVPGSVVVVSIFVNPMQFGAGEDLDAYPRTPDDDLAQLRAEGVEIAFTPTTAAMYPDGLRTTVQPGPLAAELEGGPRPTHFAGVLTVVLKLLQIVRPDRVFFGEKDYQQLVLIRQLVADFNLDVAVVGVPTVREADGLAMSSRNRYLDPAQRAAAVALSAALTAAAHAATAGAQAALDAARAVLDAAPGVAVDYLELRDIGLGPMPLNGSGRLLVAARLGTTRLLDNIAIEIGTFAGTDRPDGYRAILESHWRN
Receptor tyrosine-protein kinase erbB-2 (Homo sapiens), sequence (P04626 whole entry, looked up): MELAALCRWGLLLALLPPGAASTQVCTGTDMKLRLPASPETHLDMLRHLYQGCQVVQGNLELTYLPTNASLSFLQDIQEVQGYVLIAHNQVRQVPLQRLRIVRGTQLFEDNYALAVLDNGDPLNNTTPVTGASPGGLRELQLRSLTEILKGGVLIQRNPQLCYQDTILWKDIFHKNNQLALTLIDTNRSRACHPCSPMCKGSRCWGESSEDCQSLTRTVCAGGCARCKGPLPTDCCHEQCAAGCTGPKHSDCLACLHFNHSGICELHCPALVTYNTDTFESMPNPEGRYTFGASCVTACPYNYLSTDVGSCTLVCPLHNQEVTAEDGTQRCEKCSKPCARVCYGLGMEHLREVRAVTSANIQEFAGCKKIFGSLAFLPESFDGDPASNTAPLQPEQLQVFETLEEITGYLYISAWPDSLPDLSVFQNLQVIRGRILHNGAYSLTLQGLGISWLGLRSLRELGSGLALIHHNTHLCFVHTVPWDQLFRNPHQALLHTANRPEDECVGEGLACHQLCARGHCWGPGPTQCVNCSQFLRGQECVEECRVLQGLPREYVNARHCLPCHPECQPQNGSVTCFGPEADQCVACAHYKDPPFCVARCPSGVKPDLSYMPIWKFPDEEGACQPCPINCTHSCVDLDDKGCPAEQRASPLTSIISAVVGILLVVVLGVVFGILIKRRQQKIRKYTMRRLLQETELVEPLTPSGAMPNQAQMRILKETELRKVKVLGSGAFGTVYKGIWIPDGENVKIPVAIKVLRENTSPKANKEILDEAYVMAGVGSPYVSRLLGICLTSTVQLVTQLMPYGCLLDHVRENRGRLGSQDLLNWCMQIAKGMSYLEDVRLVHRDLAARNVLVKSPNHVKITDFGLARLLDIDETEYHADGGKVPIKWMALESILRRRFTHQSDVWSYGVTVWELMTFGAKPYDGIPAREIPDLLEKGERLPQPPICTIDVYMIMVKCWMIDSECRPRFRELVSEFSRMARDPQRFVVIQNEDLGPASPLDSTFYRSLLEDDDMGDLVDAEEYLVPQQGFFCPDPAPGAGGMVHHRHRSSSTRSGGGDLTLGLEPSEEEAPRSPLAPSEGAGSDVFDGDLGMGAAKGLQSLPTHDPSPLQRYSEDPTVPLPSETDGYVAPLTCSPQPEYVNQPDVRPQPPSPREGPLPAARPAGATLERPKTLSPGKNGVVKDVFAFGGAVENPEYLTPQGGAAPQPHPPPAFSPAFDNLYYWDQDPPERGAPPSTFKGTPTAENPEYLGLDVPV

Cc1cc(C)n2c(Br)c(CN3CC4CC(C3)c3cccc(=O)n3C4)nc2n1 (stereo not drawn)
inactive: growth inhibition [1] -3.02% | growth inhibition [2] -5.3% | viability increase [3] -2.43% | viability [4] 90.9% | viability [5] 105% | inhibition [6] 1.09% | RAM network inhibition [7] -0.1%

COc1ccc(N2C(=O)CC(N3CC=C(c4ccccc4)CC3)C2=O)cc1 (stereo not drawn)
inactive: growth inhibition [1] -17.8% | growth inhibition [2] -0.61% | viability increase [3] 1.66% | viability [4] 101% | viability [5] 103% | inhibition [6] 0.145% | RAM network inhibition [7] 4.45%

CCOc1ccc(C2SCC(=O)Nc3c2c(=O)[nH]n3C2CCCCCC2)cc1 (stereo not drawn)
inactive: inhibition [8] 0% | Her2 level [10] 108% | viability [11] 110% | viability [12] 63.8% | differential viability (reversal) ([13]; H69AR cells + 2 uM doxorubicin) 1.13% | inhibition [14] -5.2% | inhibition [15] -7.62% | growth inhibition [1] -17.8% | growth inhibition [2] -3.29% | viability increase [3] -7.49% | viability [4] 97.7% | inhibition [6] 2.26% | RAM network inhibition [7] 4%
58.3%: viability [13, 18]
57.2%: viability [13, 17]
110%: viability [9]

COc1ccc(C2SCC(=O)Nc3c2c(=O)[nH]n3C2CCCCCC2)cc1OC (stereo not drawn)
inactive: inhibition [8] 6% | Her2 level [10] 89% | viability [11] 124% | viability [12] 105% | viability [16] 91.3% | differential viability (reversal) ([13]; H69AR cells + 2 uM doxorubicin) 7.54% | inhibition [14] -5.6% | inhibition [15] 4.1% | growth inhibition [1] -18.6% | growth inhibition [2] -6.19% | viability increase [3] -4.42% | viability [4] 92.4% | inhibition [6] 0.915% | RAM network inhibition [7] 1.3%
124%: viability [9]
91.3%: viability [13, 18]
83.8%: viability [13, 17]

CC1(C)Cc2c(sc3c2C(=O)NC(c2cccnc2)N3)CO1 (stereo not drawn)
113%: viability [9]
85.7%: viability [13, 17]
98.5%: viability [13, 18]
inactive: inhibition [8] 7% | Her2 level [10] 83.5% | viability [11] 113% | viability [12] 102% | viability [16] 98.5% | differential viability (reversal) ([13]; H69AR cells + 2 uM doxorubicin) 12.8% | inhibition [14] -3.47% | inhibition [15] 1.48% | growth inhibition [1] -16.3% | growth inhibition [2] 11.8% | viability increase [3] -2.97% | viability [4] 107% | inhibition [6] 1.58% | RAM network inhibition [7] 5.15%

CC1CCCCN1CC(=O)c1ccc2cc[nH]c2c1 (stereo not drawn)
inactive: growth inhibition [1] -4.76% | growth inhibition [2] 3.28% | viability increase [3] -2.48% | viability [4] 98.1% | viability [5] 89.4% | inhibition [6] 1.31% | RAM network inhibition [7] 2.76%

CCOc1ccc(-n2c(CC)nc3ccccc3c2=O)cc1
inactive: growth inhibition [1] -2.47% | growth inhibition [2] -8.86% | viability increase [3] -1.18% | viability [4] 88% | viability [5] 89.8% | inhibition [6] 1.81% | RAM network inhibition [7] 3.89%

O=C(CN1CC(c2ccccc2)CC1=O)NCc1ccc(F)cc1 (stereo not drawn)
inactive: growth inhibition [1] -10.3% | growth inhibition [2] 12.3% | viability increase [3] 0.06% | viability [4] 103% | viability [5] 103% | inhibition [6] 2.63% | RAM network inhibition [7] -0.21%

O=C(c1ccccc1)c1cn(CC(=O)N2CCCC2)c2ccccc12
inactive: growth inhibition [1] -15.1% | growth inhibition [2] -16.4% | viability increase [3] -1.14% | viability [4] 102% | viability [5] 92% | inhibition [6] 3.23% | RAM network inhibition [7] 4.67%

CCOc1ccc(-n2c(O)c(C=Nc3ccc(N4CCOCC4)cc3)c(=O)[nH]c2=O)cc1
inactive: growth inhibition [1] -8.12% | growth inhibition [2] -10.6% | viability increase [3] -3.19% | viability [4] 97.8% | viability [5] 103% | inhibition [6] 0.445% | RAM network inhibition [7] 5.35%

O=C(O)C1CN2CCC1CC2 (stereo not drawn)
inactive: growth inhibition [1] -6.59% | growth inhibition [2] 5.84% | viability increase [3] -0.31% | viability [4] 96.2% | viability [5] 93.3% | inhibition [6] 0.99% | RAM network inhibition [7] -0.77%

O=C(CN1CC(c2ccccc2)CC1=O)Nc1ccccc1 (stereo not drawn)
inactive: growth inhibition [1] -20.4% | growth inhibition [2] -12.7% | viability increase [3] -1.8% | viability [4] 106% | viability [5] 95.4% | inhibition [6] 1.06% | RAM network inhibition [7] 4.01%

CC12CCC(=O)C=C1CCC1C2CCC2(C)C(O)CCC12 (stereo not drawn)
inactive: growth inhibition [1] 5.38% | growth inhibition [2] 6.93% | viability increase [3] -3.17% | viability [4] 89.5% | viability [5] 94% | inhibition [6] 0.475% | RAM network inhibition [7] 1.32%

O=C1CCCC2=C1C(c1cccnc1)Nc1ccccc1N2 (stereo not drawn)
inactive: growth inhibition [1] -12.3% | growth inhibition [2] -2.74% | viability increase [3] -1.06% | viability [4] 90.8% | viability [5] 99.2% | inhibition [6] 1.61% | RAM network inhibition [7] 4.54%

CN(C(=O)Oc1cccc2cccnc12)c1ccccc1
inactive: growth inhibition [1] -2.11% | growth inhibition [2] 3.21% | viability increase [3] -0.61% | viability [4] 91% | viability [5] 90.1% | inhibition [6] 0.415% | RAM network inhibition [7] 2.67%

CC12CN3CC(C)(CN(C1)C3c1cccnc1)C2=O (stereo not drawn)
inactive: growth inhibition [1] -9.24% | growth inhibition [2] 7.5% | viability increase [3] -0.3% | viability [4] 103% | viability [5] 100% | inhibition [6] 1.14% | RAM network inhibition [7] 9%

C=C(C)c1cccc(C(C)(C)NC(=O)NC2CN3CCC2CC3)c1 (stereo not drawn)
inactive: growth inhibition [1] -5.2% | growth inhibition [2] 2.09% | viability increase [3] -1.24% | viability [4] 94.4% | viability [5] 93.9% | inhibition [6] -0.575% | RAM network inhibition [7] 0.82%

From PubChem BioAssay
